# Source: PubChem BioAssay
# Pf growth 96h – Primary qHTS for delayed death inhibitors of the malarial parasite plastid, 96 hour incubation. P. falciparum luciferase reporter growth, 96 h. Potency, µM (top dose mostly 28.7 µM), usual class: inhibitors. 6.9% of 320,000 active. AID 504834, 2011
#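 Two-generation exposure (96 h) targets delayed-death phenotype. Reporter parasites carrying integrated firefly luciferase, in red cells at 2% hematocrit and 0.05% parasitemia final, kept at 37 C, 5% CO2; luminescence loss indicates inhibition.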
# HCMV inh – qHTS Assay for inhibitors of the human cytomegalovirus (HCMV) | HFF cells, HCMV-luciferase reporter, 72 h; stronger effect = lower value | activity change, negative = inhibition, % at 57.5 µM | 4.5% of 410,000 active | AID 1259415, 2018; in the data active = activity change below about -60%; inconclusive = no clear call, values can overlap the other calls; inactive = above about -39%
#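 Two-dose cell screen: HFF monolayers treated with compounds and infected with luciferase-expressing HCMV at 1 PFU/cell, 72 h at 37C, then lysed for luciferase measurement.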
# Pf growth 48h – Primary qHTS for delayed death inhibitors of the malarial parasite plastid, 48 hour incubation | P. falciparum luciferase growth in erythrocytes, 48 h | Potency, µM (top dose mostly 28.7 µM), most hits filed as inhibitors | 5.9% of 310,000 active | AID 504832, 2011
#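 A one-generation exposure of luciferase-tagged malaria parasites in RPMI 1640/Albumax erythrocyte culture, 37 C and 5% CO2. Inhibition is inferred from decreased luminescence after adding detection reagent.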
# Shiga inhibitor – A qHTS for Small Molecule Inhibitors of Shiga Toxin | Vero cells, Shiga toxin protein synthesis inhibition reporter | inhibition, % at 38.7 µM | 9.2% of 290,000 active | AID 2315, 2010; in the data active = inhibition mostly above about 28%, no sharp cut-off; inactive = mostly below about 43%
# CHX counter – Cycloheximide Counterscreen for Small Molecule Inhibitors of Shiga Toxin; cell reporter, cycloheximide protein synthesis inhibition counterscreen; max response, %; AID 2314, 2010; 12% of 300,000 active; in the data active = max response mostly above about 13%, no sharp cut-off; inactive = mostly below about 14%; note: read at 38.3 µM for the half of the compounds with a filed dose
# Hits are given with their value; – = inactive; ? = inconclusive; · = no result shown; [ ] = remark or other dose. Sampled rows, rich in hits. Any-hit rate of the full collection: about 20%. Unless noted, calls come from the whole dose curve; as a rule, active = well fitted inhibition curve with a large enough effect; inconclusive = small, poorly fitted or top-dose-only effect, or another doubt; inactive = no such curve, though single readings can be large or run the other way.
SMILES,Pf growth 96h,HCMV inh,Pf growth 48h,Shiga inhibitor,CHX counter
COc1ccc(NC(=O)Cc2nnc(SCC(=O)Nc3nccs3)n2C)cc1,3.29µM,–,–,–,–
Cc1nc(-c2cccnc2)sc1C(=O)Nc1ccc(C(F)(F)F)cc1,–,?,?,–,–
CCCOc1cccc(C2C(C(=O)c3ccc(C)o3)=C(O)C(=O)N2CCN2CCOCC2)c1 (stereo not given),–,–,–,–,–
CCN(C(=O)C1CCN(S(=O)(=O)c2cc(Br)cc3c2N(C(C)=O)CC3)CC1)c1cccc(C)c1,·,–,·,·,·
Cc1[nH]c2ccccc2c1C(=O)c1c(N)[nH]c(C(=O)c2ccccc2)c1-c1ccc(Cl)cc1,·,–,·,·,·
CC(=O)N1CCN(C(=O)c2ccc(Cl)c(NC(=O)c3cccs3)c2)CC1,–,–,–,·,·
COc1ccc(-c2csc3nc(-c4ccc(Cl)cc4)oc(=O)c23)cc1,·,–,·,·,·
CCc1ccccc1NC(=O)CNC(=O)CCC(=O)c1cc(C)sc1C,·,–,·,·,·
O=C(Oc1oc(-c2ccco2)nc1C=Nc1ccccc1)c1ccoc1,·,?,–,–,17
CSc1ncccc1C(=O)OCc1c(F)cccc1Cl,–,–,–,90.9,21.1
c1ccc(Nc2nc(-c3ccccn3)cs2)cc1,–,–,–,108.2,40.8
Cc1ccc(-c2cc(C(=O)N(Cc3ccc(C(C)(C)C)cc3)Cc3ccco3)no2)cc1,·,–,·,·,·
CC(C)Oc1cccc(C(=O)NC(=S)Nc2cccnc2)c1,–,–,–,–,32.0
Cc1ccc2c(CC(=O)Nc3ccc(N4CCN(C)CC4)cc3C)coc2c1,?,–,?,–,18.2
COc1ccc(-c2nnn(CC(=O)NCCc3ccc(OC)c(OC)c3)n2)cc1,–,–,–,–,–
COCC(C)n1c(C)cc(C(=O)COc2ccc(S(=O)(=O)N3CCOCC3)cc2Cl)c1C (stereo not given),·,–,13.1µM,–,–
C/C=C(\C)C(=O)NNC(=O)c1sc(-c2ccccc2)nc1C,–,–,–,–,–
[O-]/C(=C(\C(=S)Nc1cccc2ccccc12)[n+]1ccccc1)c1cccs1,?,–,–,–,19
O=C(CC1S/C(=N/N=C/c2c[nH]c3ccc(OCc4ccccc4)cc23)NC1=O)Nc1ccccc1 (stereo not given),11.7µM,–,–,–,–
Cc1ccc(Cn2nc3c4cc(F)ccc4n(Cc4ccc(F)cc4)cc-3c2=O)cc1,–,–,–,–,–
CCN(CC)CCCNCC(=O)Nc1ccc(OC)c(Cl)c1,?,·,?,–,–
Cc1ccc(NC(=O)CCCn2c(=O)oc3ccccc32)c(O)c1,–,–,?,–,12
Cn1c(CSCc2ccc(F)cc2)nnc1SCC(=O)Nc1nccs1,·,–,?,–,–
CC(=O)c1cc(F)c(N2CCCCCC2)cc1C,?,–,–,–,–
COc1cc(C2CC(=O)Nc3cc4c(cc32)OCCO4)cc(Br)c1OC (stereo not given),·,-80.6,·,·,·
SMILES,Pf growth 96h,HCMV inh,Pf growth 48h,Shiga inhibitor,CHX counter
Cc1ccc(NC(=O)c2cccs2)cc1NC(=O)c1cccnc1,?,–,–,–,–
COc1ccccc1CCNC(=O)Cc1c(C)c2cc3c(C(C)(C)C)coc3c(C)c2oc1=O,·,–,·,·,·
O=S(=O)(c1ccc(F)cc1)N1CCC(Oc2ccc(-n3cnnn3)cc2)CC1,·,–,·,·,·
O=C(c1ccc(OC2CCN(C/C=C/c3ccccc3)CC2)cc1)N1CCCC1,10.4µM,–,2.94µM,–,–
CC(=O)N1CCc2cc(C(=O)CN3CCN(c4ccccc4F)CC3)ccc21,–,–,·,59,21
CCOC(=O)c1ccccc1NC(=O)Cc1sc(-c2cccnc2)nc1-c1ccc(C)cc1,2.6µM,·,4.1µM,–,–
COc1cccc(NC(=O)C2=COC3=NC(=O)N(Cc4ccccc4)CCN23)c1,·,–,·,·,·
CCC1CCCCN1S(=O)(=O)c1ccc(C(=O)Nc2nnc(C3CC3)o2)cc1 (stereo not given),?,–,13µM,–,–
O=C(c1ccncc1)c1ccc(NC(=O)c2cccs2)cc1,?,–,–,148.1,29.2
O=C(NCCCCc1ccccc1)C12CN(Cc3ccccc3)CC1C(c1cccc([N+](=O)[O-])c1)=NO2 (stereo not given),?,–,4.7µM,–,–
COc1cc(NC(=O)c2cc(S(=O)(=O)N3CCc4ccccc43)cn2C)cc(OC)c1OC,–,–,11.7µM,–,–
O=C(NCCc1ccc(Cl)cc1)C(=O)NCC(c1ccco1)S(=O)(=O)c1ccc(Cl)cc1 (stereo not given),·,-80.8,·,·,·
Cc1ccc(-c2ccc3c(c2)O[C@H](CN(C)C(=O)Nc2ccc(C(F)(F)F)cc2)[C@H](C)CN([C@H](C)CO)S3(=O)=O)cc1,·,–,·,·,·
O=C(CN1CCN(c2ccccc2)CC1)N1CCc2ccccc21,–,–,–,–,–
CCOC(=O)c1[nH]c(C)c(/C(O)=C2\C(=O)C(=O)N(CCCN3CCOCC3)C2c2cccs2)c1C (stereo not given),?,–,–,–,19
COc1cc(C(=O)O)cc(NC(=O)c2cccs2)c1OC,–,–,–,–,–
O=c1c2ccccc2cnn1Cc1ccc(Br)cc1F,–,–,–,–,–
CCCCCCCCCCCCCCOS(=O)(=O)O,·,·,·,–,–
COc1ccc(CNC(=O)Cn2nnc(-c3ccc(NC(=O)C4CCCCC4)cc3)n2)cc1,–,–,–,–,21
CCOc1ccc(NS(=O)(=O)c2ccc(NC(=O)c3ccccn3)cc2)cc1,–,–,?,·,·
CCOc1ccccc1CNC(=O)Cn1c(=O)oc2ccccc21,–,–,·,–,–
CCCc1cc(CNC(=O)C2CCC(=O)N(Cc3ccccc3OC)C2)on1 (stereo not given),–,–,–,–,–
C=CCSc1nc2ccccc2c(=O)n1Cc1ccccc1,–,–,11.7µM,–,–
Cc1nc2ccc(NC(=O)c3ccc(Cl)c(NC(=O)c4cccs4)c3)cc2s1,–,–,–,–,20
CCn1cc(C(=O)NCCC(=O)NC(C)C)c(=O)c2cc3c(cc21)OCO3,–,–,–,–,–
SMILES,Pf growth 96h,HCMV inh,Pf growth 48h,Shiga inhibitor,CHX counter
CC(=O)NCc1cc(-c2ccc(Cl)cc2)no1,–[1.15 µM],–,–,–,–
Oc1c(N=Nc2ccccn2)ccc2ccccc12,8.28µM,-101.4,?,78.6,35.9
Cn1c(SCc2cccc(F)c2)nc2c([nH]c3ccccc32)c1=O,·,–,·,·,·
CC(C)c1ccc(/C=C(\C#N)c2nc(-c3ccc(O)cc3)cs2)cc1,·,-87,·,·,·
COC(=O)c1csc(S(=O)(=O)N2CCCCC2)c1OC,–,–,–,–,–
CC1CCCC(C)N1C(=O)CSc1ncccn1 (stereo not given),–,–,–,–,–
O=S(Cc1ccc(Br)cc1)Cc1nnc(SCc2c(F)cccc2Cl)n1-c1ccccc1 (stereo not given),?,?,?,–,–
CC(C)OC(=O)/C(=C/c1ccc2c(c1)c1ccccc1n2C)NC(=O)c1ccccc1,?,–,?,53.0,20.2
CC(C)CCNC(=O)c1cc(S(=O)(=O)N2CCc3ccccc32)cn1C,1.17µM,–,–,–,–
CCCCOc1ccc(-c2nnn(CC(=O)NCc3ccco3)n2)cc1,–,–,–,69,31
CCC(C)(C)n1nnnc1CN1CCC(c2nc3ccc(C)cc3[nH]2)CC1,–,–,·,–,–
